Screening results from PubChem.
This is a sample that favours compounds with a hit; in the whole collection about 2.4% have one here.
TDP1 block – TDP1 (human) enzyme inhibition | Potency, µM (titrated, usually from 130 µM), usual class: inhibitors | 0.28% of 350,000 active | recombinant TDP1, AlphaScreen DNA substrate cleavage; note: nearly all actives have a fitted effect of over 40% in size
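Recombinant E. coli-expressed Tdp1 (1 nM) preincubated with compound 15 min at RT, then 5'-biotin/3'-phosphotyrosine-FITC DNA substrate (15 nM) added for 5 min. AlphaScreen beads (10 ug/ml) added, 10 min RT; tyrosine-FITC cleavage read as signal loss.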
POLI inh – DNA polymerase iota (human) inhibition; Pol iota fluorescent replication assay, 10 min; Potency, µM (titrated, usually from 115 µM), most hits filed as inhibitors; 1% of 390,000 active; AID 588590
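Fluorescent replication assay read twice, at 0 min and 10 min after adding 50 nM (final) substrate. Enzyme (10 nM) and compounds were first incubated 15 min at room temperature; enzyme-free buffer wells were negative controls.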
Pol beta inh – blocks human DNA polymerase beta activity. P06746. Pol beta primer extension/strand displacement, fluorescence kinetic. Potency, µM (series often up to 114 µM), usual class: inhibitors. 1.3% of 340,000 active
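Homogeneous kinetic assay of primer extension and strand displacement by 10 nM Pol beta, preincubated 15 min at room temperature with compound before 50 nM substrate (final) was added. Read at 0 and 10 min; four-parameter Hill fit.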
POLH inh – inhibitors of human DNA polymerase eta | AID 588591 | recombinant Pol eta, fluorescent DNA replication assay | 1.2% of 390,000 active | Potency, µM (series often up to 114 µM), actives largely listed as inhibitors | Q9Y253
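Pol eta (10 nM) was preincubated with compounds for 15 min at room temperature, after which fluorescent replication substrate (50 nM final) was added to start the reaction. Fluorescence was read kinetically at 0 and 10 min.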
FEN1 inh – blocks human flap endonuclease 1; 0.35% of 390,000 active; Potency, µM (highest dose often 114 µM), usual class: inhibitors; Recombinant FEN1 flap cleavage, fluorescence, 15 min; AID 588795; note: nearly all actives have a fitted effect of over 65% in size
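Potency values derive from four-parameter Hill fits of normalized qHTS data. The reaction used 10 nM FEN1 preincubated 15 min at room temperature with compound, then 50 nM DNA substrate, read at 0 and 15 min.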
Pol kappa inh – inhibitors of human DNA polymerase kappa; purified Pol kappa, fluorescent DNA synthesis assay, 10 min; Q9UBT6; 0.53% of 400,000 active; Potency, µM (highest dose often 107 µM), usual class: inhibitors; AID 588579
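Here, compound and 10 nM enzyme are combined for 15 min at room temperature; adding 50 nM substrate (final) starts DNA synthesis, tracked by fluorescence at 0 and 10 min against buffer-only wells.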
Numbers stand for hits; – = inactive; ? = inconclusive; · = not tested or not shown; [ ] = remark or other dose. Calls come from the whole dose curve; as a rule, active = well fitted curve in the direction sought with a large enough effect; inconclusive = small, poorly fitted or top-dose-only effect, or another doubt; inactive = no such curve, though single readings can be large; an effect the other way counts as inactive or inconclusive.

SMILES	TDP1 block	POLI inh	Pol beta inh	POLH inh	FEN1 inh	Pol kappa inh
O=C(O)c1ccc(N/N=C/c2cc3cc4c(cc3nc2Cl)OCCO4)cc1	·	?	–	44.7µM	?	–
O=c1c2nncn2ccn1-c1ccc(F)c(F)c1	–	–	32µM	–	–	–
COc1ccc(/C=N/NC(=O)c2cccc(C(=O)N/N=C/c3ccc(OC)c(OC)c3)n2)cc1OC	·	–	–	–	–	–
O=S(=O)(Nc1nc2n(n1)C(c1ccc(F)cc1)C=C(c1ccccc1)N2)c1ccccc1 (stereo not given)	–	–	?	–	–	–
CC(C)CCOc1ccc(C(=O)Nc2sc3c(c2C#N)CCCCC3)cc1	–[12.3 µM]	–	–	–	?	89µM
CC(=O)n1cc(N(C(=O)CCl)c2ccc(C)cc2)c2ccccc21	–	–	–	32µM	–	–
CN(C)CC(CCC(CN(C)C)C(=O)c1ccccc1)C(=O)c1ccccc1 (stereo not given)	–	22µM	–	–	–	–
CC[C@@]1(O)C[C@H](O[C@H]2C[C@@H](N(C)C)[C@@H](O[C@H]3C[C@@H](O)[C@@H](O[C@H]4CCC(=O)[C@@H](C)O4)[C@@H](C)O3)[C@@H](C)O2)c2c(cc3c(c2O)C(=O)c2c(O)cccc2C3=O)[C@H]1C(=O)OC	·	·	·	·	·	4.5µM
COc1ccc(CNc2ncnc3c2[nH]c2ccccc23)cc1	–	?	–	–	?	–
CC(=O)OCC(=O)C1CCC2C3CC=C4CC(O)CCC4(C)C3CCC12C (stereo not given)	·	–	·	–	–	–
C=C1C=C(C(F)F)n2ncc(C(=O)Nc3cccc(CC)c3)c2N1	·	–	·	·	–	–
CSc1ccc(/C=N\Nc2nncn2N)cc1	·	5.62µM	–	–	?	–
CC(CCC(C)[n+]1cccc(Br)c1)[n+]1cccc(Br)c1 (stereo not given)	·	?	·	·	–	–
Cc1ccc(SCC(=O)Nc2ccc(S(=O)(=O)Nc3nccs3)cc2)cc1	–	?	–	?	–	–
CCOc1cc(/C=C\c2nc(O)c([N+](=O)[O-])c(=O)[nH]2)ccc1OC(C)C	·	–	–	–	–	–
Cc1ccccc1NC(=O)Cn1c(=O)n(Cc2ccc3c(c2)OCO3)c(=O)c2ccc(C(=O)NC3CCCCC3)cc21	–	–	?	–	–	–
COC(=O)/C=C/c1cc(F)ccc1S(=O)(=O)Nc1ccccc1	·	–	·	·	–	–
CCc1ccc(S(=O)(=O)c2nnn3c2nc(Nc2ccc(NC(C)=O)cc2)c2sccc23)cc1	·	79.4µM	–	?	–	–
NS(=O)(=O)c1ccc(N/N=C/c2ccc(O)cc2O)c([N+](=O)[O-])c1	–	50.1µM	25.1µM	?	–	?
Nc1c(S(=O)(=O)O)cc(Nc2ccc(Cl)cc2)c2c1C(=O)c1ccccc1C2=O	–	·	·	·	·	?
N#CC1=C(N)n2c(s/c(=C\c3cccs3)c2=O)=C(C#N)C1c1cccs1 (stereo not given)	–	?	?	44.7µM	?	?
O=C(Nc1ccccc1C(=O)O)c1cccc(C(=O)Nc2ccccc2C(=O)O)c1	·	–	–	–	?	–
Cc1ccc(NC(=O)CSc2nc(-c3ccco3)nc3cc(=O)[nH]n23)cc1	–	?	50.1µM	–	–	–
NC(=O)N/N=C/c1c(O)ccc2oc3c(c12)CCCC3	–	–	–	–	–	–
CCOC(=O)c1c(C)sc(-c2c(-c3cc(C)ccc3C)[nH]c3c2c(=O)n(C)c(=O)n3C)c1O	–	?	5.62µM	?	–	–
SMILES	TDP1 block	POLI inh	Pol beta inh	POLH inh	FEN1 inh	Pol kappa inh
COc1ccc(C(=O)Nc2nc3ccccc3[nH]2)cc1OC	–	–	–	–	–	–
CCCCNC(=O)NS(=O)(=O)c1ccc(N)cc1	–	·	·	·	·	–[19.4 µM]
COc1ccc(/C=C(\C)C(=O)NO)cc1	·	–	·	·	–	–
Cc1ccc(NC(=O)CSc2nc(-c3cccs3)nc3cc(=O)[nH]n23)cc1C	·	89.1µM	50.1µM	–	–	–
Nc1c(-c2nc(-c3ccccc3)no2)nnn1CC(=O)Nc1cccc(F)c1	–	–	14µM	–	–	–
O=C(C[n+]1ccnc2ccccc21)c1ccc(Br)cc1	·	–	·	·	–	–
